# From PubChem BioAssay (EPA / NIEHS)
# Records with an inconclusive call do not appear. Where a structure was tested more than once in an assay, its records may differ in their call. Active and inactive are the calls of the source. Rule for the calls: active = hit-call score of the fitted dose curve at least 0.9, where 1 is the maximum; inconclusive = response in the unintended direction; inactive = score below 0.9.
# Assay: TOX21_p53_BLA_p3_viability: Viability Assessment in the Tox21 HCT-116 p53 Agonism Beta-lactamase Assay, Phase 3 (AID 2283593);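 note: cells exposed to compound for 16 h before reading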
# From the text: TOX21_p53_BLA_p3 is a cell-based, single-readout assay that uses HCT116, a human intestinal cell line, […] in a 1536-well plate.TOX21_p53_BLA_p3_viability is an assay readout measuring cellular ATP content and detected with CellTiter-Glo Luciferase-coupled ATP quantitation.TOX21_p53_BLA_p3_viability used a type of viability reporter where loss-of-signal activity can be used to understand changes in the cell viability. Furthermore, this assay endpoint can be referred to as a secondary readout, because this assay has produced multiple assay endpoints where this one serves a viability function. To generalize the intended target to other relatable targets, this assay endpoint is annotated to the cell cycle intended target family, where the subfamily is cytotoxicity.
# Thawing Method: Place 14 mL of pre-warmed thaw medium into a 15 mL of conical tub. Remove the vial of cells to be thawed from liquid nitrogen and thaw rapidly by placing at 37C in a water bath with gentle agitation for 1-2 minutes. Decontaminate the vial by wiping with 70% ethanol before opening in a biological safety cabinet. Transfer the vial contents drop-wise into 14 mL of thaw medium in a sterile 15-mL conical tub. Centrifuge cells at 900 rpm for 4 minutes and resuspend in thaw medium. Transfer contents to the T75 tissue culture flask containing Thaw Medium and place flask in a humidified 37C/5% CO2 incubator. Switch to growth medium at first passage.Propagation Method: Aspirate medium, rinse once in DPBS, add 0.25% Trypsin/EDTA and swirl to coat the cell evenly. Add an equal volume of Growth Medium to inactivate Trypsin after 2-3 minutes incubation at 37C. Centrifuge cells at 900 rpm for 4 minutes and resuspend in growth medium. Cell should be passage or fed at least twice a week.Assay Protocol: Harvest cells from culture in growth medium and resuspend in assay medium. 2.2 Dispense 4000 cells/5 uL/well into 1536-well black/clear bottom plates using a Multidrop dispenser. After the cells were incubated at 37C for 5 hours, 23 nL of compounds dissolved in DMSO were transferred to the assay plate by a PinTool resulting in a 217-fold dilution. Incubate the plates for 16 hours at 37C, 5% CO2. Add 1 uL of 6X LiveBLAzer FRET B/G (CCF4-AM) Substrate Mixture to each well using a BioRAPTR dispenser and incubate the plates at room temperature for 2 hours. Measure fluorescence intensity at 460 and 530 nm emission and 405 nm excitation by an Envision detector. Data is expressed as the ratio of 460nm/530nm emissions. Add 4 uL of Cell-titer Glo to each well using BioRAPTR and incubate the plates at room temperature for […]. For cell viability readout that measures cytotoxicity, 4 ul/well of CellTiter-Glo reagent was added into the assay plates using a Flying Reagent Dispenser. After 30 min incubation at room temperature, the luminescence intensity in the plates was measured using a ViewLux plate reader.
Structure (SMILES),AC50,outcome
O=CC=C(c1ccccc1)c1ccccc1,47.3 µM (active),
CC(=O)C=Cc1ccco1,,inactive
COC[C@H](c1ccc(C(F)(F)F)cc1)N1CCN(C2(C)CCN(C(=O)c3c(C)ncnc3C)CC2)C[C@H]1C,,inactive
NC(=S)N/N=C/c1cccnc1,,inactive
CCOC(=O)[C@H](CCc1ccccc1)N[C@@H](C)C(=O)N(CC(=O)O)C1Cc2ccccc2C1,,inactive
Cc1cc(-c2ccc(N=Nc3cc(S(=O)(=O)O)c4ccccc4c3N)c(C)c2)ccc1N=Nc1cc(S(=O)(=O)O)c2ccccc2c1N,,inactive
CN1C[C@@H]2C[C@H]1CN2c1cc2c(cc1F)c(=O)c(C(=O)O)cn2C1CC1,,inactive
CC(=O)Nc1ccc(N)cc1,,inactive
C=CC1=C(C(=O)O)N2C(=O)[C@@H](NC(=O)C(=NOCC(=O)O)c3csc(N)n3)[C@H]2SC1,,inactive
O=C(O)c1ccc2cc(O)ccc2c1,,inactive
C1CC(COCC2CO2)CCC1COCC1CO1 (stereo not given),,inactive
COc1ccc(CN2CCN(C(c3ccc(F)cc3)c3ccc(F)cc3)CC2)c(OC)c1OC,23 µM (active),
C[C@H]1O[C@@H](n2cc(F)c(=O)[nH]c2=O)[C@H](O)[C@@H]1O,15.5 µM (active),
C=C1[C@@H]2CC[C@@H](C2)C1(C)C,,inactive
O=C1CC2(CCCC2)CC(=O)N1CCNCC1COc2ccccc2O1 (stereo not given),,inactive
c1cnc2c(n1)CCCC2,,inactive
C(=C/c1ccccc1)/c1ccccc1,,inactive
Nc1cc(C(Cl)=C(Cl)Cl)c(S(N)(=O)=O)cc1S(N)(=O)=O,,inactive
CCCCCCCCSCC,,inactive
O=c1[nH]c(=O)n([C@H]2C[C@H](O)[C@@H](CO)O2)cc1I,,inactive

Structure (SMILES),AC50,outcome
CCCCCCCCCCCCCCCCOCCOCCOCCOCCOCCOCCOCCOCCOCCOCCOCCOCCOCCOCCOCCOCCOCCOCCOCCOCCO,6.03 µM (active),
CNCCC(Oc1ccc(C(F)(F)F)cc1)c1ccccc1 (stereo not given),74 µM (active),inactive
CCCC(=O)CC,,inactive
C=CN1CCCCCC1=O,,inactive
COc1c(C)c2c(c(O)c1C/C=C(\C)CCC(=O)OCCN1CCOCC1)C(=O)OC2,,inactive
COCCCN,,inactive
Cc1nc(NS(=O)(=O)c2ccc(N)cc2)nc(C)c1Br,,inactive
CC(C)(C)NC[C@H](O)COc1nsnc1N1CCOCC1,,inactive
Oc1cn2c(n1)Nc1ccc(Cl)c(Cl)c1C2,,inactive
CCOC(=O)COc1ccc2c(C)c(CCN(CC)CC)c(=O)oc2c1Cl,,inactive
C[N+](C)(CCCCCC[N+](C)(C)C1c2ccccc2-c2ccccc21)C1c2ccccc2-c2ccccc21,,inactive
O=C(O)C=CC(=O)Nc1ccc(S(=O)(=O)Nc2nccs2)cc1,,inactive
Nc1c(CC(=O)O)cccc1C(=O)c1ccc(Br)cc1,,inactive
NC(N)=NN=Cc1c(Cl)cccc1Cl,,inactive
CCCCCCCCCCCCCCCCCC(=O)[O][Al],,inactive
CCCCCCCCCCCCCCCCN,,inactive
N#CC1(O)CCCCC1,,inactive
CCCC(CCC)C(=O)OC1C[C@H]2CC[C@@H](C1)[N+]2(C)C (stereo not given in full),,inactive
CC(C)(C)CC(C)(C)c1ccc(OCCO)cc1,,inactive
